From PubChem
TROY NFkB inh: TROY signaling inhibition; Q293 LMP1-TROYcd NF-kB luciferase reporter, 4 h; inhibition, % at 10 µM; 360,000 tested, 0.98% active;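 active means compounds whose plate-normalised and pattern-corrected inhibition of the luciferase reporter signal at the single screening dose is 50% or more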
LGR2 inh: inhibitors of bursicon-induced Drosophila LGR2 receptor cAMP signaling; 380,000 tested, 0.35% active; HEK293 LGR2, CRE-luciferase, bursicon-stimulated, 4 h; inhibition, % at 9.99 µM; AID 720647;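 active means drop in luminescence signal, shown as inhibition above about 50% in the replicate tests, limit read from the data, passing the limit was not always enough; inconclusive means probably only some replicates passing the limit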;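 further: agonist challenge used bursicon conditioned medium at about half maximal strength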
EWS-Fli block: blocks EWS/Fli oncoprotein-driven transcription; A673 NR0B1-luciferase reporter, viability-normalised; inhibition, % at 12.6 µM; 350,000 tested, 0.67% active; AID 651661;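 active means mean inhibition of at least 50% after viability correction, with every replicate also passing that limit; inconclusive means mean reaches 50% but only one of two replicates passes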;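 further: firefly luciferase signal divided by Alamar Blue viability fluorescence both relative to DMSO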
LMP1 NFkB inh: Epstein-Barr LMP1 NF-kappaB reporter inhibition; LMP1-induced NF-kappaB luciferase reporter cells, luminescence; inhibition, % at 12.5 µM; 350,000 tested, 0.69% active; in the data active means inhibition above about 41%; inconclusive means no clear call, values can overlap the other calls
TWEAK Fn14 block: TWEAK-Fn14 signaling inhibition | inhibition, % at 10 µM | 360,000 tested, 2% active | TWEAK-stimulated Fn14 reporter cells, luciferase luminescence, 8 h; in the data active means inhibition above about 50%
Each line names hits and unclear results; the compound was inactive in the other large screens; ! = repeats disagree. Compounds with a hit are over-represented: about 2.6% of the library has one in this group of screens.

c1ccc(-c2nccc3ccccc23)cc1	none
Cc1cc(C)c(CSc2ncc(-c3ccc([N+](=O)[O-])cc3)[nH]2)c(C)c1	TROY NFkB inh 57 (no result: EWS-Fli block)
CCOc1ccc(NC(=O)CN2CCN(C(=O)C3CCCO3)CC2)cc1 (configuration not stated)	TWEAK Fn14 block 92.8 (no result: EWS-Fli block)
CC1=CC(C)(C)Nc2ccc(OC(=O)C(Cc3ccccc3)N3C(=O)c4ccccc4C3=O)cc21 (configuration not stated)	TWEAK Fn14 block 110 (no result: LGR2 inh, EWS-Fli block)
CCS(=O)(=O)c1ccc(N=Nc2ccc(O)c3ncccc23)c(OC)c1	TWEAK Fn14 block 65
CC(=O)N(C)C[C@H]1Oc2cc(C#CCC3CCCC3)ccc2S(=O)(=O)N([C@H](C)CO)C[C@@H]1C	none (no result: TROY NFkB inh, LMP1 NFkB inh, TWEAK Fn14 block)
Cc1ccc(C)n1-n1c(C)nc2sc(-c3ccccc3)cc2c1=O	TWEAK Fn14 block 69 (no result: LGR2 inh, EWS-Fli block)
O=C(C[C@@H]1CC[C@H]2[C@@H](COC[C@H](O)CN2Cc2ccncc2)O1)NCc1ccncc1	none (no result: TROY NFkB inh, LMP1 NFkB inh, TWEAK Fn14 block)
C/C=C/COC(=O)c1[nH]c2c(c1C)C(=O)CC(c1ccco1)C2 (configuration not stated)	none
C=CCNc1nc(Nc2ccc(OC)c(OC)c2)c2sc(-c3ccccc3)cc2n1	EWS-Fli block 56 (no result: LMP1 NFkB inh)
Cc1noc(C)c1NC(=O)Nc1ccc2c(c1)CC(=O)N([C@@H](C)CO)C[C@H](C)[C@H](CN(C)Cc1ccc(Oc3ccccc3)cc1)O2	none (no result: TROY NFkB inh, LMP1 NFkB inh, TWEAK Fn14 block)
O=C(Nc1cccnc1)Nc1cc(Cl)cc(Cl)c1	none
C=CCNc1nc(NCCOC)c2sc(-c3ccccc3)cc2n1	none (no result: LMP1 NFkB inh)
N/C(=N\OC(=O)c1cccc(F)c1)c1ccccn1	TROY NFkB inh 61, LGR2 inh inconclusive, TWEAK Fn14 block 84
CO[C@H](CN(C)C(=O)c1cnccn1)[C@@H](C)CN([C@H](C)CO)S(=O)(=O)c1ccc(C)cc1	none (no result: TROY NFkB inh, LMP1 NFkB inh, TWEAK Fn14 block)
C[C@H](CO)N1C[C@H](C)[C@H](CN(C)C(=O)NC2CCCCC2)Oc2ccc(NS(=O)(=O)c3ccc(Cl)cc3)cc2C1=O	none (no result: TROY NFkB inh, LMP1 NFkB inh, TWEAK Fn14 block)
CCC(=O)N1[C@@H]2c3ccc(-c4ccncc4)c(=O)n3C[C@@H]2[C@@H](CO)[C@@H]1C(=O)Nc1ccccc1	none (no result: TROY NFkB inh, LMP1 NFkB inh, TWEAK Fn14 block)
O=C1NC2(NN1c1ccccc1)C1CC3CC(C1)CC2C3 (configuration not stated)	TWEAK Fn14 block 88 (no result: TROY NFkB inh, EWS-Fli block)
COC(=O)[C@@]1(C)[C@H]2C(=O)N(Cc3ccccc3)C(=O)[C@H]2[C@H]2CN=C(SCc3ccc(C#N)cc3)N21	none
CC=Cc1ccc2n(c1=O)C[C@@H]1[C@@H](CO)[C@H](C(=O)NC3CCCCC3)N(C(=O)C3CC3)[C@H]21 (mixture of isomers)	none (no result: TROY NFkB inh, LMP1 NFkB inh, TWEAK Fn14 block)
CS(=O)(=O)N1CCN(c2ccnc3cc(Cl)ccc23)CC1	TWEAK Fn14 block 67
c1ccc(C[n+]2ccc3ccccc3c2)cc1	none
CCOC(=O)c1c(-c2ccccc2)nnn1-c1nc(OCC)nc(N2CCCCC2)n1	TWEAK Fn14 block 52.5 (no result: LGR2 inh, EWS-Fli block)
O=C(/C(=C/c1ccc(Cl)cc1)c1nc2ccccc2[nH]1)c1ccccc1	LMP1 NFkB inh 86, TWEAK Fn14 block 79 (no result: LGR2 inh, EWS-Fli block)
O=C(Cc1cccc2ccccc12)Nc1ccc(OC(F)F)c(Cl)c1	none
CCC(C)Sc1cc(-c2nc3ccccn3c2NC2CCCCC2)ccc1OC (configuration not stated)	LGR2 inh 53.4!
CC(C)=CCC/C(C)=C/CNC(=O)C[C@H]1C[C@H](C(=O)N(C(C)C)C(C)C)[C@@]2(C)c3[nH]c4ccc(Cl)cc4c3CCN2C1=O	TWEAK Fn14 block 56
C[C@@H]1CN([C@H](C)CO)C(=O)Cc2cc(NC(=O)Nc3ccc4c(c3)OCO4)ccc2O[C@H]1CN(C)S(=O)(=O)c1cn(C)cn1	none (no result: TROY NFkB inh, LMP1 NFkB inh, TWEAK Fn14 block)
C[C@H]1CN([C@@H](C)CO)C(=O)c2cccc(NC(=O)Nc3ccccc3)c2O[C@H]1CN(C)C	none (no result: TROY NFkB inh, LMP1 NFkB inh, TWEAK Fn14 block)
O=C(O)CCCNS(=O)(=O)c1ccc2ccccc2c1	none (no result: LGR2 inh, EWS-Fli block)
C[C@@H]1CN([C@@H](C)CO)C(=O)Cc2cc(NC(=O)c3ccncc3)ccc2O[C@H]1CN(C)Cc1ccc(-c2ccccc2)cc1	none (no result: TROY NFkB inh, LMP1 NFkB inh, TWEAK Fn14 block)
CC(=O)Nc1nc(C)c(-c2csc(Nc3ccc(O)cc3)n2)s1	LMP1 NFkB inh 45 (no result: LGR2 inh, EWS-Fli block)
O=C(Cc1ccc(Cl)cc1)Nc1nc2ccccc2[nH]1	none (no result: LGR2 inh, EWS-Fli block)
O=C(CCCNS(=O)(=O)c1ccc(F)cc1)Nc1ccc(F)cc1	TWEAK Fn14 block 97.2
COc1ccc(N=Cc2sc3ccccc3c2Cl)cc1	TROY NFkB inh 67, TWEAK Fn14 block 71 (no result: LGR2 inh, EWS-Fli block)
CCNc1nc(NCC)nc(OCCOC(=O)COc2ccc(Cl)cc2Cl)n1	TWEAK Fn14 block 86 (no result: TROY NFkB inh, LGR2 inh, EWS-Fli block)
CC(C)c1ccc(-c2nnn(CCC(=O)O)n2)cc1	LMP1 NFkB inh 45, TWEAK Fn14 block 87 (no result: LGR2 inh, EWS-Fli block)
C[C@H]1CN([C@@H](C)CO)C(=O)Cc2cc(NC(=O)Nc3ccc(F)cc3)ccc2O[C@@H]1CN(C)Cc1ccc(-c2ccccc2)cc1	none (no result: TROY NFkB inh, LMP1 NFkB inh, TWEAK Fn14 block)
O=C(Nc1nc2ccccc2[nH]1)c1ccccc1	TWEAK Fn14 block 79 (no result: LGR2 inh, EWS-Fli block)
O=C1/C(=C/c2ccccc2Cl)SC(=S)N1CCCC(=O)N(CCO)c1ccccc1	TROY NFkB inh 63.4, TWEAK Fn14 block 60.3 (no result: EWS-Fli block)
O=C(C[C@@H]1C[C@H]2c3cc(NC(=O)Nc4ccc(C(F)(F)F)cc4)ccc3O[C@H]2[C@H](CO)O1)NCC1CC1	none (no result: TROY NFkB inh, LMP1 NFkB inh, TWEAK Fn14 block)
O=C(N/N=C/c1ccsc1)c1ccccn1	none
Cc1ccc(NC(=O)c2cc(-c3cc(Cl)ccc3C)n[nH]2)cc1NS(C)(=O)=O	TWEAK Fn14 block 64 (no result: LMP1 NFkB inh)
CC(=O)N(C)C[C@@H]1Oc2ncc(/C=C/c3ccccc3)cc2C(=O)N([C@@H](C)CO)C[C@H]1C	none (no result: TROY NFkB inh, LMP1 NFkB inh, TWEAK Fn14 block)
COc1cccc(NC(=O)Cn2cc(C=O)c3ccccc32)c1	none
O=C(Nc1nc2ccccc2[nH]1)c1cccc(Cl)c1	none
COCC(=O)Nc1ccc2c(c1)[C@H]1C[C@@H](CC(=O)NCCc3ccccc3)O[C@H](CO)[C@H]1O2	none (no result: TROY NFkB inh, LMP1 NFkB inh, TWEAK Fn14 block)
O=C(Nc1ncc2c(n1)CC(c1ccco1)CC2=O)c1ccccc1 (configuration not stated)	none (no result: LGR2 inh, EWS-Fli block)
O=C(OCn1ncc(Cl)c(Cl)c1=O)c1ccc(C(F)(F)F)cc1	TWEAK Fn14 block 79 (no result: EWS-Fli block)
O=C1CC(NC(=O)C(F)(F)F)=NN1c1ccccc1	none
Cc1ccccc1Oc1cc(NC(=O)CCCn2nc(C)c([N+](=O)[O-])c2C)cc([N+](=O)[O-])c1	TWEAK Fn14 block 63.3 (no result: EWS-Fli block)
COc1ccccc1N=Nc1ccc(O)c2ncccc12	TROY NFkB inh 65
O=C(CCl)N1N=C(c2cccs2)CC1c1ccco1 (configuration not stated)	EWS-Fli block 71, TWEAK Fn14 block 67
CC1=CC(=O)C=CC1=Nc1ccc(N(C)C)cc1	TWEAK Fn14 block 67 (no result: LMP1 NFkB inh)
O=C(CN(Cc1ccc(Br)cc1)S(=O)(=O)c1ccccc1)NCc1cccnc1	none
CC(=O)Nc1ccc(NC(=O)C(c2ccccc2)c2ccccc2)cc1	LMP1 NFkB inh 54
COc1cc(C(=O)Nc2ccc(C)cc2)c2ccccc2n1	EWS-Fli block 54.2
COc1ccc(N/N=C/c2c(C(=O)O)ccc3ccccc23)cc1	LMP1 NFkB inh 69
CCc1cccc(NC(=O)Cn2cc(C=O)c3ccccc32)c1	TWEAK Fn14 block 71
